“And” between values parts separate entries of the source, which are not always exact repeats. Equal entries are not always repeated. Results filed as inconclusive are left out. Entries that show only a call come without a potency. The source made the active and inactive calls. Unless noted, calls follow the shape of the dose curve; as a rule, active = well fitted curve in the direction sought with a large enough effect; inconclusive = small, poorly fitted or top-dose-only effect, or another doubt; inactive = no such curve, though single readings can be large; an effect the other way counts as inactive or inconclusive.
Columns and labels:
[1] = qHTS assay for small molecule agonists of retinoid X receptor alpha signaling (AID 588544; calls by dose curve); conditions: HEK293T RXRa-UAS-bla, beta-lactamase reporter, 18 h; 530 nm emission
[2] = target: Retinoic acid receptor RXR-alpha (Homo sapiens) (UniProt P19793); test: as above; conditions: HEK293T RXRa-UAS-bla, beta-lactamase reporter, 18 h; series mostly up to 76.7 µM
[3] = target: Thyroid hormone receptor beta (Homo sapiens) (UniProt P10828); test: qHTS assay for small molecule agonists of thyroid hormone receptor beta signaling (AID 588545; calls by dose curve); conditions: TR-UAS-bla GripTite HEK 293, beta-lactamase ratio, agonist mode, 18 h, percent of T3 response, DMSO as zero; series mostly up to 76.7 µM
Summary of the method: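 In this cell-based screen, titrated compounds act on HEK 293 cells held in medium with 2% charcoal/dextran FBS, NEAA and pyruvate for 18 hrs at 37 C. Responses are expressed relative to T3 (10 nM) as 100% and basal DMSO as 0%.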

[4] = qHTS assay for small molecule antagonists of retinoid X receptor alpha signaling (AID 588546; active = well fitted inhibition curve with a large enough effect in the signal ratio, with a control signal flat, not every such curve was filed as active; the % refers to the signal ratio;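 also: cells stimulated with 9-cis-retinoic acid as agonist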); conditions: HEK293T RXRa-UAS-bla, beta-lactamase ratio, antagonist mode; measured here: W530 green channel, cytotoxicity proxy
Summary of the method: (§1)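 Beta-lactamase reporter inhibition, read as CCF4 fluorescence ratio (ex 405, em 460/530 nm) after 2 h at RT. HEK293T UAS-bla cells, 2500/well, were stimulated with 9-cis-RA at 500 or 100 nM final alongside test compound for 18 h at 37 C.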

[5] = target: Retinoic acid receptor RXR-alpha (Homo sapiens) (UniProt P19793); test: as above; conditions: HEK293T RXRa-UAS-bla, beta-lactamase ratio, antagonist mode
Summary of the method: as §1

[6] = target: Thyroid hormone receptor beta (Homo sapiens) (UniProt P10828); test: qHTS assay for small molecule antagonists of thyroid hormone receptor beta signaling (AID 588547; active = well fitted inhibition curve with a large enough effect in the signal ratio, with a control signal flat, not every such curve was filed as active; the % refers to the signal ratio;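 also: cells stimulated with 0.4 nM T3 agonist during compound exposure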); conditions: TR-UAS-bla HEK293, beta-lactamase ratio, antagonist mode, 18 h
Summary of the method: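 TR-UAS-bla GripTite HEK293 cells in 2% charcoal/dextran FBS medium were preincubated 4 h at 37 C, given compound (0.59 nM to 92 uM) plus 0.4 nM T3 (final) for 18 h, then CCF4 for 2 h at RT; Hill fit gave IC50.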

[7] = target: Voltage-gated inwardly rectifying potassium channel KCNH2 (Homo sapiens) (UniProt Q12809); test: qHTS Assay for Small Molecule Inhibitors of the Human hERG Channel Activity (AID 588834); conditions: U2OS BacMam hERG, FluxOR thallium flux fluorescence; series mostly up to 92.2 µM;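 also: top concentration of the series differs between compounds; lower thallium flux fluorescence means stronger hERG block; nearly all actives have a fitted effect of over 50% in size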
Summary of the method: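 Concentration-response qHTS measuring drop in thallium-sensitive dye signal. U2OS cells carrying BacMam hERG; compound exposure ~10 min, then stimulation buffer and 2 min read at 1 sec intervals.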

[8] = qHTS assay for small molecule agonists of the antioxidant response element (ARE) signaling pathway (AID 651741; active = well fitted activation curve with a large enough effect in the signal ratio; the % refers to the signal ratio); conditions: HepG2 ARE-bla reporter, beta-lactamase FRET ratio, 16 h; series mostly up to 96 µM
Summary of the method: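 ARE-bla HepG2 cells (beta-lactamase reporter under ARE control) were plated at 2,000 cells/well, preincubated 5 h at 37 C/5% CO2, then treated with DMSO-dissolved compounds for 16 h at 37 C; LiveBLAzer B/G FRET substrate added, fluorescence read after 2 h at room temperature.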

[9] = qHTS assay for small molecule activators of the p53 signaling pathway (AID 651743; active = well fitted activation curve with a large enough effect in the signal ratio, not every such curve was filed as active; the % refers to the signal ratio); conditions: HCT-116 p53RE-bla, beta-lactamase FRET ratio, 16 h; stronger effect = higher value
Summary of the method: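 p53RE-bla HCT-116 cells with a stably integrated beta-lactamase reporter under p53 response elements were plated, rested 5 hours at 37 C/5% CO2, then exposed to compounds in DMSO for 16 hours at 37 C. LiveBLAzer B/G FRET substrate was read after 2 hours at room temperature.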

[10] = qHTS assay for small molecule activators of the nuclear factor-kappa B (NF-kB) signaling pathway (AID 651749; active = well fitted activation curve with a large enough effect in the signal ratio; the % refers to the signal ratio); conditions: NF-kB-bla ME-180 cells, beta-lactamase FRET ratio, 16 h; stronger effect = higher value
Summary of the method: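 ME-180 cells stably carrying a beta-lactamase reporter under an NF-kB response element were exposed to compound or DMSO vehicle for 16 hr at 37C, 5% CO2. Pathway activation was read by FRET, since reporter expression disrupts FRET.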

[11] = qHTS assay for small molecule disruptors of the mitochondrial membrane potential - 5 hr assay (AID 651755; calls by dose curve; also: nearly all actives have a fitted effect of over 40% in size); conditions: JC-1-type ratio dye; series mostly up to 92.2 µM
Summary of the method: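 HepG2 cells, attached overnight at 37C, were exposed to compound or DMSO for 5 hr at 37C, 5% CO2. Mito-MPS dye was then added for 30 min, and fluorescence read at 490/535 nm (monomers) and 540/590 nm (aggregates).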

[12] = target: Tumor necrosis factor (Homo sapiens) (UniProt P01375); test: qHTS assay to identify small molecules that stimulate Tumor Necrosis Factor-alpha (TNF-alpha) secretion (AID 651757; active = well fitted curve in the direction sought with a large enough effect in the signal ratio; the % refers to the signal ratio); conditions: Human cells, HTRF 665/615 ratio; series mostly up to 92.2 µM
Summary of the method: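 THP-1 cells were exposed to compounds for 17 hrs at 37 C, after which secreted TNF-alpha was measured by homogeneous HTRF (TR-FRET) using cryptate- and XL665-labeled anti-TNF-alpha antibodies, read after 3 hr at room temperature.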

[13] = qHTS assay to identify small molecules that stimulate interleukin-8 (IL-8) secretion (AID 651758; active = well fitted activation curve with a large enough effect in the signal ratio; the % refers to the signal ratio); conditions: HTRF ratio (665/615); series mostly up to 92.2 µM
Summary of the method: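 THP-1, 2000 cells/well; cpd 16 h, 37 C; add cryptate + XL665 anti-IL-8 Abs; RT 1-3 h; TR-FRET read.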

[14] = target: Peroxisome proliferator-activated receptor alpha (Homo sapiens) (UniProt Q07869); test: qHTS assay for small molecule agonists of the peroxisome proliferator-activated receptor alpha (PPARalpha) signaling pathway (AID 651778); conditions: PathHunter PPARalpha complementation, chemiluminescence, 6 h; stronger effect = higher value
Summary of the method: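 Cells plated at 2,000/well and held overnight at 37 C, 5% CO2, then compound added by pin tool for 6 hr; after PathHunter detection reagent and 60 min at room temperature, chemiluminescence from enzyme complementation was read.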

[15] = target: Nuclear receptor ROR-gamma (Homo sapiens) (UniProt P51449); test: qHTS assay for small molecule antagonists of the retinoid-related orphan receptor gamma (ROR-gamma) signaling pathway (AID 651802); conditions: ROR-gamma antagonist cell reporter assay; series mostly up to 92.2 µM; also: nearly all actives have a fitted effect of over 60% in size
Summary of the method: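 CHO cells carrying TET-inducible ROR-gamma and an ROR response element–luciferase reporter were exposed to compound, then induced with doxycycline. After 16hr at 37C, luminescence was read; lower signal indicates antagonism.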

[16] = qHTS assay for small molecule agonists of the antioxidant response element (ARE) signaling pathway measured by Nrf2-dependant transcriptional activity (AID 720636; active = well fitted curve in the direction sought with a large enough effect in the repeat runs; an effect the other way counts as inactive or inconclusive); conditions: ARE-luc HepG2, Nrf2 luciferase reporter, 16 h; series mostly up to 92.4 µM
Summary of the method: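 ARE-luc HepG2 cells carrying an Nrf2-responsive luciferase reporter were plated in medium with 1% dialyzed FBS, left 6 hr at 37 C to attach, then exposed to compound for 16 hr. Luciferase luminescence was read after ONE-Glo addition.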

[17] = qHTS assay for small molecule antagonists of the retinoid-related orphan receptor gamma (ROR-gamma) signaling pathway - cell viability counter screen (AID 720652; active = well fitted curve in the direction sought with a large enough effect in the repeat runs; an effect the other way counts as inactive or inconclusive;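 also: compound exposure lasted 16 hr before ATP read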); conditions: RORgamma reporter cell line viability counter screen; series mostly up to 92.2 µM
Summary of the method: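 Counter screen in CHO cells carrying TET-inducible ROR-gamma and an ROR response element-luciferase reporter; cells plated 5 hr, compound pinned, doxycycline added, then 16 hr at 37 C. Viability read as intracellular ATP by CellTiter-Glo luminescence.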

[18] = qHTS assay for small molecule agonists of the antioxidant response element (ARE) signaling pathway measured by Nrf2-dependant transcriptional activity - cell viability counter screen (AID 720653; active = well fitted curve in the direction sought with a large enough effect in the repeat runs; an effect the other way counts as inactive or inconclusive); conditions: ARE-bla HepG2 viability, CellTiter-Glo ATP luminescence, 16 h; stronger effect = lower value
Summary of the method: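 ARE-bla HepG2 cells (2,000/well) rested 5 hrs at 37C/5% CO2, then exposed to compounds in DMSO for 16 hrs. Viability was read in the same wells as intracellular ATP by luminescence, 30 min at room temperature after reagent addition.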

[19] = qHTS assay for environmental chemicals that activate the Aryl hydrocarbon Receptor (AhR) signaling pathway (AID 651777); conditions: 1A2-DRE human hepatoma cells, luciferase, 24 h; activation: stronger effect = higher value; also: nearly all actives have a fitted effect of over 15% in size
Summary of the method: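 Human hepatoma 1A2-DRE cells, stably carrying a dioxin response element and CYP1A2 promoter driving luciferase, were exposed to compounds for 24 hr at 37 C and 5% CO2. Luciferase signal was then read after 30 min One-Glo at room temperature.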

[20] = qHTS assay for small molecule disruptors of the mitochondrial membrane potential - 1 hr assay (AID 651754; calls by dose curve; also: nearly all actives have a fitted effect of over 35% in size); conditions: series mostly up to 92.2 µM
Summary of the method: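 HepG2 cells, attached overnight at 37C, were exposed to compound or DMSO vehicle for 1 hr at 37C, 5% CO2, then stained with Mito-MPS dye for 30 min. Red aggregate versus green monomer fluorescence reports membrane potential.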

Thyroid hormone receptor beta (Homo sapiens), sequence (P10828 whole entry, looked up): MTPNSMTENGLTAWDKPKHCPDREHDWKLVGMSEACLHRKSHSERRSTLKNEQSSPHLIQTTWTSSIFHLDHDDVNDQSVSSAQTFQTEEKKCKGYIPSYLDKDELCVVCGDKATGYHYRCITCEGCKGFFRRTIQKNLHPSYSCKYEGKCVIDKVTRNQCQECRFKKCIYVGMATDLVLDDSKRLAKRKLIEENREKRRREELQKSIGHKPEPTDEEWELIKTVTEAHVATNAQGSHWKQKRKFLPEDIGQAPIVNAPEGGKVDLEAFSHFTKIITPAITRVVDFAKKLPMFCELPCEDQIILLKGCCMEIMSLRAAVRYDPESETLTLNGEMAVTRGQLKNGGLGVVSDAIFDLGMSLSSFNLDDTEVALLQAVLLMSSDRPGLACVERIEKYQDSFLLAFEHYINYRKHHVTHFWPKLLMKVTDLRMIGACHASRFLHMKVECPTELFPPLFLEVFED
Retinoic acid receptor RXR-alpha (Homo sapiens), sequence (P19793 whole entry, looked up): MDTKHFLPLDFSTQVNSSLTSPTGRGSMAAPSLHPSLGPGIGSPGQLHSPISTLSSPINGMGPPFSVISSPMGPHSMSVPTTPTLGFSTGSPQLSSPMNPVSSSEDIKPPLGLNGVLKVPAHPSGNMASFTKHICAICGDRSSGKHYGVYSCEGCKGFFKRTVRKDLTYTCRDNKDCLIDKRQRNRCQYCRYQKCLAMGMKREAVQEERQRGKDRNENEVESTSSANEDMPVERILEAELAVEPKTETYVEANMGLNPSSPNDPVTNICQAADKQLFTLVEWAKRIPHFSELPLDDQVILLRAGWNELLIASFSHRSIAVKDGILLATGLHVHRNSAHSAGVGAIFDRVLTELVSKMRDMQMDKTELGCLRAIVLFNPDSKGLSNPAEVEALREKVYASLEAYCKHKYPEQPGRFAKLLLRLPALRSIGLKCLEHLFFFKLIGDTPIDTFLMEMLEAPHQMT
Tumor necrosis factor (Homo sapiens), sequence (P01375 whole entry, looked up): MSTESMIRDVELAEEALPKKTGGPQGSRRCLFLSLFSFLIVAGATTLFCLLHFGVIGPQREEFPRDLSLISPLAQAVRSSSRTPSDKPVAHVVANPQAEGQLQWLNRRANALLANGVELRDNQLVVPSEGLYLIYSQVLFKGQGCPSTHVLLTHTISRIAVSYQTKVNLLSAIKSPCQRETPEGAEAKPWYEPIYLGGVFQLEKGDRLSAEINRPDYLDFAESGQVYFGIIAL
Nuclear receptor ROR-gamma (Homo sapiens), sequence (P51449 whole entry, looked up): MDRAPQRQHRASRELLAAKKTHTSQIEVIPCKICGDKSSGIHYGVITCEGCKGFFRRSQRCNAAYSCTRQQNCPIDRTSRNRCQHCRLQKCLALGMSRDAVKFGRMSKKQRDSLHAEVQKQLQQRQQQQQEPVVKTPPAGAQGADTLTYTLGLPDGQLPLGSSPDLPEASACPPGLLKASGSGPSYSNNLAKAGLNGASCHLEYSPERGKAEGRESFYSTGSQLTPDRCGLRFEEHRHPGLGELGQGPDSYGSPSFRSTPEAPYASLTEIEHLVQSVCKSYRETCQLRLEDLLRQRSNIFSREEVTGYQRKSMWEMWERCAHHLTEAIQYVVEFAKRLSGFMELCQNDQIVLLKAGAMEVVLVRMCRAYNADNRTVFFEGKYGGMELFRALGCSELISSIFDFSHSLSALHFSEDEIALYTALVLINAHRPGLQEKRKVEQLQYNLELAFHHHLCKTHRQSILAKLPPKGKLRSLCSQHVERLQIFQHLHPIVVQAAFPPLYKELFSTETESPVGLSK
Peroxisome proliferator-activated receptor alpha (Homo sapiens), sequence (Q07869 whole entry, looked up): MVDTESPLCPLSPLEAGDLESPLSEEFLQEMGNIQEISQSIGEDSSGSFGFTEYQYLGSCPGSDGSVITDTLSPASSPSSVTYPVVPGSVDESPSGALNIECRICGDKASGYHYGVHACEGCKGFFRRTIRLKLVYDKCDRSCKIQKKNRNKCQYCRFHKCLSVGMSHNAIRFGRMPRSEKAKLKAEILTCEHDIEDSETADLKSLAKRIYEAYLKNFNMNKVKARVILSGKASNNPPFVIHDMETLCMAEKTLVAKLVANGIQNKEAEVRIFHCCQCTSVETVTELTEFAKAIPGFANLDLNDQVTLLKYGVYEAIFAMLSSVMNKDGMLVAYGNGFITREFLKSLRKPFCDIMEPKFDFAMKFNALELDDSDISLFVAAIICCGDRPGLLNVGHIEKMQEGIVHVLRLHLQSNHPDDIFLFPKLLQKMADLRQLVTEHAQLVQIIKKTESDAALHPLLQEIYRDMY
Voltage-gated inwardly rectifying potassium channel KCNH2 (Homo sapiens), sequence (Q12809 whole entry, looked up): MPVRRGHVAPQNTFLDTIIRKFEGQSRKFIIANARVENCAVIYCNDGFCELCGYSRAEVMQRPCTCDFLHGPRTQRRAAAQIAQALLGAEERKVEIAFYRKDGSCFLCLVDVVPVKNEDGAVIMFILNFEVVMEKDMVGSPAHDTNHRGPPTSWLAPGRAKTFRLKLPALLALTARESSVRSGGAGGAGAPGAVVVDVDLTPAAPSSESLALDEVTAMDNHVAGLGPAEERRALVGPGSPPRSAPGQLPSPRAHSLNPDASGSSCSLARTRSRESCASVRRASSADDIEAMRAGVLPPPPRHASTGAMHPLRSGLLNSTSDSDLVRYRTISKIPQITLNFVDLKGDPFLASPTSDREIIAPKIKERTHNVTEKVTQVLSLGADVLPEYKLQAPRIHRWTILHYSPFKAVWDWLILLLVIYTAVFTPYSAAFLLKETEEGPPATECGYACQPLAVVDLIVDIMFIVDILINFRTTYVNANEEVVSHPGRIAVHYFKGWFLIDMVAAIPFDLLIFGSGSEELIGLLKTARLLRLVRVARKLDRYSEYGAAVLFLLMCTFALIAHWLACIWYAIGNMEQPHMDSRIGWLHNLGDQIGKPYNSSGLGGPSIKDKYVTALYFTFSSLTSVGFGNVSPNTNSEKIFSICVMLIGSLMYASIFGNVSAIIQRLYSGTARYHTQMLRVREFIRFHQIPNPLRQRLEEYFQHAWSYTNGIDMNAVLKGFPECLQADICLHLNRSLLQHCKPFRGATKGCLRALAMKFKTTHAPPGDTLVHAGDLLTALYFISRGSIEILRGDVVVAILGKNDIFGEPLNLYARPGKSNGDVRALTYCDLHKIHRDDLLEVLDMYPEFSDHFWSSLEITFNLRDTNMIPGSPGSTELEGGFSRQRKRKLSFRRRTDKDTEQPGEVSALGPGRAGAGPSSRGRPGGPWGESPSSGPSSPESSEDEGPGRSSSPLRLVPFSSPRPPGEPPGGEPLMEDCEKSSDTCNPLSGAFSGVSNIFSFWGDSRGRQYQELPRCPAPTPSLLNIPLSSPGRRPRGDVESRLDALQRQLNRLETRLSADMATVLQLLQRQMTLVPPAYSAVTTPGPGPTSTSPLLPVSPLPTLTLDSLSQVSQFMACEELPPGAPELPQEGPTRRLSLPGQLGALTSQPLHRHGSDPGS

SMILES	max response [1]	outcome [2]	outcome [3]	max response [4]	max response [5]	activity change % (negative = inhibition) [6]	Potency [7]	Potency [8]	activation [9]	activation [10]	Potency [11]	Potency [12]	Potency [13]	max response [14]	Potency [15]	outcome [16]	Potency [17]	max response [18]	activation [19]	Potency [20]
CCOC(C)(C)C	-2.56%	inactive	inactive	-1.08%	3.08% (inactive)	-6.37% (inactive)	inactive	inactive	-0.539% (inactive)	0.0467% (inactive)	inactive	inactive	inactive	-4.96% (inactive)	inactive	inactive	inactive	-6.47% (inactive)		
CC(=O)Nc1ccc(C)cc1	-6.19%	inactive	inactive	-3.72%	5.73% (inactive)	8.42% (inactive)	inactive	inactive	-3.2% (inactive)	1.33% (inactive)	inactive	inactive		-1.18% (inactive)	inactive	inactive	inactive	2.3% (inactive)	-0.295% (inactive)	
CCCCCCC=O	-2.47%	inactive	inactive	9.36%	7.58% (inactive)	-17.7% (inactive)	inactive	inactive	0.659% (inactive)	-0.682% (inactive)		inactive		-2.2% (inactive)	inactive	inactive	inactive	14.6% (inactive)	-0.184% (inactive)	inactive
CCC(C)=O	-3%	inactive	inactive	-3.56%	0.0353% (inactive)	-18.3% (inactive)	inactive	inactive	-2.15% (inactive)	-1.44% (inactive)		inactive	inactive	-7.5% (inactive)		inactive	inactive	-4.32% (inactive)	-0.131% (inactive)	
O=c1[nH][nH]c(=O)c2cc([N+](=O)[O-])ccc12	-1.84%	inactive	inactive	-8.03%	10.6% (inactive)	15.8% (inactive)	inactive	inactive	-3.95% (inactive)	0.392% (inactive)		inactive		-4.9% (inactive)	inactive	inactive	inactive		1.03% (inactive)	
CCOCC(=O)O	-7.45%	inactive	inactive	2.97%	4.52% (inactive)	4.7% (inactive)	inactive	inactive	-3.4% (inactive)	0.266% (inactive)		inactive	inactive	-1.55% (inactive)	inactive	inactive	inactive		-0.35% (inactive)	inactive
Nc1nc(CC(=O)O)cs1	-4.19%	inactive	inactive	-14%	-13.3% (inactive)	1.64% (inactive)	inactive	inactive	-1.45% (inactive)		inactive	inactive		1.57% (inactive)	inactive	inactive	inactive	4.24% (inactive)	-0.467% (inactive)	inactive
CCCCCNCCCCC	1.44% and -10.1%	inactive	inactive	-1.51% and -1.45%	4.32% (inactive) and 13.3% (inactive)	-1.69% (inactive) and -17.1% (inactive)	inactive	inactive	-2.16% (inactive) and -1.29% (inactive)		inactive	inactive	inactive	-4.45% (inactive) and 0.112% (inactive)	inactive	inactive	inactive	-0.347% (inactive) and -3.31% (inactive)	0.294% (inactive) and -0.372% (inactive)	inactive
Cc1ccc(C)o1	16.3%	inactive	inactive	5.87%	-4.44% (inactive)	-3.98% (inactive)	inactive	inactive	-6.1% (inactive)		inactive	inactive		-7.85% (inactive)	inactive	inactive	inactive	-12.8% (inactive)	-0.971% (inactive)	inactive
Cc1ccc2cccnc2c1	5.51%	inactive	inactive	6%	0.426% (inactive)	17% (inactive)	inactive	inactive	-4.94% (inactive)		inactive	inactive	inactive	-8.31% (inactive)	inactive	inactive	inactive	0.459% (inactive)	0.306% (inactive)	inactive
Cc1cscn1	-3.55%	inactive	inactive	-2.99%	3.21% (inactive)	9.8% (inactive)	inactive	inactive	-1.86% (inactive)	-0.548% (inactive)		inactive		-1.32% (inactive)		inactive	inactive	0.707% (inactive)	1.08% (inactive)	
O=[N+]([O-])c1cc(C(F)(F)F)ccc1Cl	-4.02%	inactive	inactive	-1.67%	-6.84% (inactive)	-5.36% (inactive)	inactive	inactive	-0.0124% (inactive)		inactive	inactive		0.399% (inactive)	inactive	inactive	inactive		1.14% (inactive)	inactive

Reference: PubChem BioAssay (NCATS)
